The values that follow come from PubChem BioAssay.

Experiment [1] has as its system XIP peptide (Xip251-270) binding. The experiment can be described thus: XIP fragment 251-270 binding compounds – biochemical, small-molecule microarray, fluorescence 635/667 nm, 0.1 µg/mL protein, primary screen (AID 1182). Conditions: fluorescent protein binding, 635 nm, higher = more signal, called active from +8 up or from −8 down.
Experiment [2] concerns XIP peptide (Xip251-270). The experiment can be described thus: compounds binding XIP fragment 251-270 – biochemical, small-molecule microarray, fluorescence 635/667 nm, 0.5 µg/mL protein, primary screen (AID 1183). Conditions: fluorescence 635 nm, higher = more signal.
Experiment [3] is described as follows: blood-stage malaria parasite viability loss – strain 3D7, DAPI fluorescence, 100 nL, primary screen (AID 1184).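 Further: parasites grown inside human red blood cells in medium with human serum.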 Conditions: P. falciparum 3D7 growth, 3 d, higher = more signal.
The target in experiment [4] is Homeobox protein Hox-A13 (Mus musculus) (UniProt Q62424). The experiment can be described thus: disruptors of Hoxa13 oligonucleotide interaction – biochemical, fluorescence polarization, labeled oligonucleotide, primary screen (AID 1185). Conditions: Hoxa13:DNA binding, 15 min, higher = more signal, called active from +8 up or from −8 down. In general terms: In fluorescence polarisation assays a small probe gives low polarisation when free and higher when bound to something large.
Homeobox protein Hox-A13 (Mus musculus), sequence (Q62424 whole entry, looked up): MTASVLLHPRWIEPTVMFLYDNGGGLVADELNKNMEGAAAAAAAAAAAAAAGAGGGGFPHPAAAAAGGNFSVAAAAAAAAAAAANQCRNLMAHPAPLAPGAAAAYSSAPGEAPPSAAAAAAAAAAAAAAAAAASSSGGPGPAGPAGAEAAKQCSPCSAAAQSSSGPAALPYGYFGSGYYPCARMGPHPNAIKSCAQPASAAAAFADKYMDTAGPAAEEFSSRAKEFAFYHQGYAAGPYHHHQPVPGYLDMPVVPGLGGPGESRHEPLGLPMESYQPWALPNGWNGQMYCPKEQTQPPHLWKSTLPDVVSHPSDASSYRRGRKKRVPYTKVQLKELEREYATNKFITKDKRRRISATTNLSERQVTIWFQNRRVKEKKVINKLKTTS

Experiment [5] in a line: blockers of DNA damage checkpoint Chk1 activation – imaging, HeLa, hydroxyurea, phospho-Chk1 antibody, percent positive cells, primary screen (AID 1186). Conditions: hydroxyurea-induced phospho-Chk1 immunofluorescence imaging, higher = more signal.
The nature of experiment [6]: blockers of DNA damage checkpoint Chk1 activation – imaging, HeLa, hydroxyurea, phospho-Chk1 nuclear intensity, primary screen (AID 1187). Conditions: hydroxyurea-induced phospho-Chk1 immunofluorescence imaging, higher = more signal.

Activity calls are given as the source filed them. Unless noted, how the calls were made is not given here.

`CN1C(=O)C2C=CC(C(O)c3cccs3)N(Nc3ccccc3)C2C1=O` (stereo unspecified): the composite z-score in experiment [1] was 0.193 (inactive); in experiment [2], 0.356. In addition, the z-score in experiment [3] was 0.376; in experiment [4], -1.14 (inactive); in experiment [5], 0.482 (inactive); in experiment [6], 0.35 (inactive).

`O=C1O[C@H](c2ccccc2)[C@H](c2ccccc2)N2[C@H]1[C@@H](C(=O)Nc1nc3ccccc3s1)[C@]1(C(=O)Nc3ccc(C#CC4(O)CCCCCC4)cc31)[C@H]2c1ccc(OCCO)cc1`: the composite z-score is 2.25 (inactive) in experiment [1] and 0.663 in experiment [2]. For the same molecule, the z-score was -1.8 in experiment [3], -0.979 (inactive) in experiment [4], 0.341 (inactive) in experiment [5] and 0.346 (inactive) in experiment [6].

`COc1ccc(CCNC(=O)[C@@]2(Sc3ccc(C)cc3)CC(=O)N(C3CCCCC3)[C@@H]2c2ccc(CO)cc2I)cc1`: the values for the composite z-score in experiment [1] and in experiment [2] were 0.0537 (inactive) and 0.753, respectively. Also, the z-score in experiment [3] is -2.12; in experiment [4], -1.88 (inactive); in experiment [5], 0.431 (inactive); in experiment [6], 1.23 (inactive).

As to `COCCOC(=O)N1C(=O)[C@@]2(c3cc(C#CCNC(N)=O)ccc31)[C@H](C(=O)NC[C@H](O)c1ccccc1)[C@H]1C(=O)O[C@H](c3ccccc3)[C@H](c3ccccc3)N1[C@@H]2c1ccccc1OCCO`, the composite z-score in experiment [1] was 0.0808 (inactive); in experiment [2] it was 0.689. In addition, the z-score in experiment [3] was -0.411; in experiment [4], -1.65 (inactive); in experiment [5] it was 0.0441 (inactive); in experiment [6], 0.0861 (inactive).

For `COc1ccc([Si](C)(C)[C@H]2[C@H](CCO)O[C@@]3(C(=O)N(Cc4ccc(N5C(=O)COc6ccccc65)cc4)c4ccccc43)[C@@H]2C)cc1`, the composite z-score in experiment [1] was 0.0409 (inactive); in experiment [2], 0.254. Moreover, the z-score in experiment [3] is -1.95; in experiment [4] it was -0.911 (inactive); in experiment [5] it was -0.661 (inactive); in experiment [6] it was -1.02 (inactive).

As for `COCCCNC(=O)[C@@]1(Cc2ccccc2)N=C(c2ccc(OCCCO)cc2)O[C@H]1c1ccccc1`, the results for the composite z-score in experiment [1] and in experiment [2] were 0.111 (inactive) and 0.752, respectively. The z-score in experiment [3] is -2; in experiment [4], -5.35 (inactive); in experiment [5], 0.129 (inactive); in experiment [6], 0.221 (inactive).

On to `COC(=O)[C@@]1(Cc2ccccc2)[C@H]2c3cc(C(=O)N4CCCC4)n(CC4CC4)c3C[C@H]2CN1C(=O)c1ccccc1`, for which the composite z-score in experiment [1] was 0.258 (inactive); in experiment [2] it was 0.628. Besides, the z-score in experiment [3] is -1.79; in experiment [4] it was -5.17 (inactive); in experiment [5], 0.874 (inactive); in experiment [6], 0.76 (inactive).

Take `[N-]=[N+]=NCc1ccccc1[C@H]1OC(c2ccc(OCCCO)cc2)=N[C@@]1(Cc1ccccc1)C(=O)NCc1ccccc1`: the composite z-score is 0.212 (inactive) in experiment [1] and 0.471 in experiment [2]. For the same molecule, the z-score was -2.49 in experiment [3], 2.55 (inactive) in experiment [4], -0.287 (inactive) in experiment [5] and -0.083 (inactive) in experiment [6].

Turning to `C=CCOC(=O)[C@H]1[C@@H]2C(=O)O[C@@H](c3ccccc3)[C@@H](c3ccccc3)N2[C@@H](c2ccc(OCCOC(=O)[C@@H]3C[C@@H]4C(=O)N[C@@H](CCCCN(C)C)C(=O)N4[C@@H]3c3ccc(O)cc3)cc2)[C@]12C(=O)Nc1ccc(I)cc12`, the composite z-score was 1.74 (inactive) in experiment [1] and 0.805 in experiment [2]. The z-score was -0.174 in experiment [3], 6.34 (inactive) in experiment [4], 0.936 (inactive) in experiment [5] and 0.679 (inactive) in experiment [6].

For the molecule `COCCOC(=O)N1C(=O)[C@@]2(c3cc(C#CC4=CCCCC4)ccc31)[C@H](C(N)=O)[C@H]1C(=O)O[C@H](c3ccccc3)[C@H](c3ccccc3)N1[C@@H]2c1ccc(OCCO)cc1`, the composite z-score in experiment [1] is 0.134 (inactive); in experiment [2], 0.729. The z-score is -2 in experiment [3], 2.15 (inactive) in experiment [4], -0.116 (inactive) in experiment [5] and -0.321 (inactive) in experiment [6].

Regarding `COCCOC(=O)N1C(=O)[C@@]2(c3cc(C#CC4=CCCCC4)ccc31)[C@H](C(=O)Nc1nc3ccccc3s1)[C@H]1C(=O)O[C@H](c3ccccc3)[C@H](c3ccccc3)N1[C@@H]2c1ccccc1OCCO`, the figures for the composite z-score in experiment [1] and in experiment [2] were 0.494 (inactive) and 0.698, respectively. Besides, the z-score in experiment [3] is -2.04; in experiment [4], 1.67 (inactive); in experiment [5] it was -0.169 (inactive); in experiment [6], -0.114 (inactive).

For `COc1ccc(C#Cc2ccc3c(c2)[C@]2(C(=O)N3)[C@H](c3ccccc3OCCO)N3[C@H](c4ccccc4)[C@H](c4ccccc4)OC(=O)[C@H]3[C@@H]2C(=O)O)cc1`, the composite z-score is 2.03 (inactive) in experiment [1] and 0.695 in experiment [2]. Also, the z-score was -1.27 in experiment [3], -4.32 (inactive) in experiment [4], -0.331 (inactive) in experiment [5] and -0.416 (inactive) in experiment [6].

Turning to `C=CCOC(=O)[C@@H]1[C@H]2C(=O)O[C@H](c3ccccc3)[C@H](c3ccccc3)N2[C@H](c2ccc(OCCOC(=O)[C@@H]3C[C@@H]4C(=O)N5CCC[C@H]5C(=O)N4[C@@H]3c3ccc(O)cc3)cc2)[C@@]12C(=O)Nc1ccc(I)cc12`, the composite z-score in experiment [1] was 0.393 (inactive); in experiment [2], 0.533. Also, the z-score in experiment [3] is -1.85; in experiment [4], 1.38 (inactive); in experiment [5] it was -0.946 (inactive); in experiment [6], -0.3 (inactive).

With `COC(=O)[C@@]1(Cc2ccc(F)cc2)[C@H]2c3cc(C(=O)N(C)C)n(Cc4ccc(S(C)(=O)=O)cc4)c3C[C@H]2CN1C(=O)c1ccccc1`, the composite z-score in experiment [1] was 1.46 (inactive); in experiment [2], 0.788. Moreover, the z-score in experiment [3] is -0.589; in experiment [4] it was -4.58 (inactive); in experiment [5], 0.144 (inactive); in experiment [6], 0.0541 (inactive).

Turning to `[N-]=[N+]=NCc1ccccc1[C@@H]1OC(c2ccc(OCCCO)cc2)=N[C@]1(Cc1ccccc1N=[N+]=[N-])C(=O)N1CCOCC1`, the figures for the composite z-score in experiment [1] and in experiment [2] were 0.129 (inactive) and 0.706, respectively. Further, the z-score in experiment [3] is -2.03; in experiment [4], -2.15 (inactive); in experiment [5], 0.0823 (inactive); in experiment [6], 0.515 (inactive).

For `COCCOC(=O)N1C(=O)[C@@]2(c3cc(C#CCCO)ccc31)[C@H](C(=O)N1CCN(c3ncccn3)CC1)[C@H]1C(=O)O[C@H](c3ccccc3)[C@H](c3ccccc3)N1[C@@H]2c1ccccc1OCCO`, the composite z-score in experiment [1] was 0.954 (inactive); in experiment [2], 0.655. For the same molecule, the z-score in experiment [3] was -2.28; in experiment [4], -1.58 (inactive); in experiment [5] it was -0.0632 (inactive); in experiment [6], 0.111 (inactive).
